Results as given in PubChem BioAssay (NCATS).
Results filed as inconclusive are left out. The source made the active and inactive calls. The call rests on the fitted dose curve; in most records, active means well fitted cell-killing curve with a large enough effect; inconclusive means small, poorly fitted or top-dose-only effect, or effect the other way; inactive means flat fitted curve, though single readings scatter. Where a SMILES comes first, the peptide text is derived from it. The star is where a group is joined. PhAc = O=C(Cc1ccccc1)*

Tests used:
Experiment in all cases: Primary qHTS to identify gynecologic anti-cancer compounds using libraries of approved drugs and bioactive compounds (AID 1345084); further: nearly all actives have a fitted effect of over 55% in size
Conditions in all cases: Gynecologic cancer cell panel viability, ATPlite luminescence, 48 h; series mostly up to 57.5 µM
SKOV3 = test system: SKOV3
Outline: (§1)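 In this quantitative HTS, cell killing is estimated from loss of ATP-dependent luciferase light. Cells see five compound concentrations over a 48 h exposure.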

Tov-21-G = test system: Tov-21-G
Outline: as §1

Tov112D = test system: Tov112D
Outline: as §1
On the % scale 0 is the no-effect control and ±100 the full control effect.

CC/C=C\C(O)C(O)C1=C(C)C(=O)C2(O1)C(=O)NC(OC)(C(=O)c1ccccc1)C2O (centres undefined)
inactive: Potency (SKOV3) | Potency (Tov-21-G) | Potency (Tov112D)

C=C1CC[C@@H]2C(C)(C)CCC[C@@]2(C)[C@@H]1CC/C(=C/C(=O)OC)COC(C)=O
inactive: Potency (SKOV3) | Potency (Tov-21-G) | Potency (Tov112D)

CC(=O)OCC1=CCC2C(C)(C)CCCC2(C)C12CCC(C)(CC(=O)O)O2 (centres undefined)
inactive: Potency (SKOV3) | Potency (Tov-21-G) | Potency (Tov112D)

COc1cc(OC)cc(-c2ccc3c(-c4ccc(F)cc4)[nH]nc3n2)c1
inactive: Potency (SKOV3) | Potency (Tov-21-G) | Potency (Tov112D)

COCC1OC(OC(C)(C)C2CCC3(C)C=C(C4CCC5C4(C)CC(O)C4OC(C(C)(C)O)CCC45C)CCC3O2)C(NC(C)=O)C(O)C1O (centres undefined)
inactive: Potency (SKOV3) | Potency (Tov-21-G) | Potency (Tov112D)

CSCC1OC(n2cnc3c(=O)[nH]cnc32)C(O)C1O (centres undefined)
inactive: Potency (SKOV3) | Potency (Tov-21-G) | Potency (Tov112D)

CC1(C)[C@H]2C[C@H](C/C=C\CCCC(=O)O)[C@@H](NC(=O)c3csc4ccc(O)cc34)[C@@H]1C2
inactive: Potency (SKOV3) | Potency (Tov-21-G) | Potency (Tov112D)

CC(=O)O[C@H]1[C@H](OC(=O)C(C)C)[C@]2(C)OC3(CC[C@]2(C)[C@H]2CCC[C@]4(CO4)[C@]12C)COC(=O)C3 (some centres undefined)
inactive: Potency (SKOV3) | Potency (Tov-21-G) | Potency (Tov112D)

CC(C)C1NC(=O)CNC(=O)C2CCCN2C(=O)C(Cc2c[nH]c3ccccc23)NC(=O)CNC(=O)C(Cc2ccc(O)cc2)NC(=O)CNC1=O (centres undefined) (cyclo(GVGYGWP); configuration not given here)
inactive: Potency (SKOV3) | Potency (Tov-21-G) | Potency (Tov112D)

Cc1ccc([C@@H]2CC=C(C(=O)O)[C@H](c3ccc(C(C)(C)C)cc3)N2S(=O)(=O)c2ccc(C)cc2)cc1
inactive: Potency (SKOV3) | Potency (Tov-21-G) | Potency (Tov112D)

CC1CCC2(C(=O)OC3OC(CO)C(O)C(O)C3O)CCC3(C)C(=CCC4C5(C)CCC(O)C(C)(CO)C5CCC43C)C2C1(C)O (centres undefined)
inactive: Potency (SKOV3) | Potency (Tov-21-G) | Potency (Tov112D)

CN(C)CCC[C@]1(c2ccc(F)cc2)OCc2cc(C#N)ccc21
inactive: Potency (SKOV3) | Potency (Tov-21-G) | Potency (Tov112D)

CC1(C)CC[C@]2(C(=O)O)CC[C@]3(C)C(=CCC4[C@@]5(C)CC[C@H](O[C@@H]6O[C@H](C(=O)O)[C@@H](O)[C@H](O)[C@H]6O)C(C)(C)C5CC[C@]43C)C2C1 (some centres undefined)
inactive: Potency (SKOV3) | Potency (Tov-21-G) | Potency (Tov112D)

CC1(C(=O)O)CCCC2(C)C3CC4C5CC3(CCC12)CC45C (centres undefined)
inactive: Potency (SKOV3) | Potency (Tov-21-G) | Potency (Tov112D)

O=C(O[C@H]1[C@H](Oc2ccc(O)cc2CO)O[C@H](CO)[C@@H](O)[C@@H]1O)c1ccccc1
inactive: Potency (SKOV3) | Potency (Tov-21-G) | Potency (Tov112D)

CC(C)CC(=O)NCCn1cc(C(=O)O)c(=O)cc1C(O)c1ccccc1 (centres undefined)
inactive: Potency (SKOV3) | Potency (Tov-21-G) | Potency (Tov112D)

CC(C)=CCC[C@](C)(O[C@@H]1O[C@H](CO)[C@@H](O)[C@H](O)[C@H]1O)[C@H]1CC[C@]2(C)[C@@H]1[C@H](O)CC1[C@@]3(C)CC[C@H](O)C(C)(C)C3[C@@H](O[C@@H]3O[C@H](CO)[C@@H](O)[C@H](O)[C@H]3O[C@@H]3O[C@@H](C)[C@H](O)[C@@H](O)[C@H]3O)C[C@]12C (some centres undefined)
inactive: activity change, negative = cytotoxicity (SKOV3) 18.8% [at 11.6 µM] | activity change, negative = cytotoxicity (Tov-21-G) -0.988% [at 11.6 µM] | activity change, negative = cytotoxicity (Tov112D) 2.74% [at 11.6 µM]

CCOC(=O)CNC(=O)[C@@H]1CCCN1C(=O)Cc1ccccc1 (PhAc-Pro-Gly-OEt)
inactive: Potency (SKOV3) | Potency (Tov-21-G) | Potency (Tov112D)

C=CC(C)(O)CC/C=C(\C)C(=O)O[C@@H]1[C@@H](O)[C@H](OC(C)(C=C)CC/C=C(\C)C(=O)O[C@@H]2O[C@H](CO)[C@@H](O)[C@H](O)[C@H]2O)O[C@H](CO)[C@H]1OC(=O)/C(C)=C/CCC(C)(O)C=C (some centres undefined)
inactive: activity change, negative = cytotoxicity (SKOV3) -0.696% [at 11.6 µM] | activity change, negative = cytotoxicity (Tov-21-G) 0.188% [at 11.6 µM] | activity change, negative = cytotoxicity (Tov112D) -0.614% [at 11.6 µM]

CC/C=C\[C@H](O)[C@H](O)C1=C(C)C(=O)[C@]2(O1)C(=O)N[C@@](O)(C(=O)c1ccccc1)[C@@H]2O
inactive: Potency (SKOV3) | Potency (Tov-21-G) | Potency (Tov112D)

COC(=O)C1C(O)CCC2CN3CCc4c([nH]c5ccccc45)C3CC21 (centres undefined)
inactive: Potency (SKOV3) | Potency (Tov-21-G) | Potency (Tov112D)

C[C@@H]1CC[C@]2(C(=O)O)CC[C@]3(C)C(=CCC4[C@@]5(C)C[C@@H](O)[C@H](O)[C@@](C)(CO)C5CC[C@]43C)C2[C@H]1C (some centres undefined)
inactive: Potency (SKOV3) | Potency (Tov-21-G) | Potency (Tov112D)

C[C@@H]1O[C@@H](O[C@H]2[C@H](O[C@H]3[C@H](O[C@H]4CC[C@@]5(C)C(CC[C@]6(C)C5CC=C5[C@@H]7CC(C)(C)C[C@@H](O)[C@]7(C)CC[C@]56C)[C@@]4(C)CO)O[C@H](C(=O)O)[C@@H](O)[C@@H]3O)O[C@H](CO)[C@H](O)[C@@H]2O)[C@H](O)[C@H](O)[C@H]1O (some centres undefined)
inactive: activity change, negative = cytotoxicity (SKOV3) 11% [at 11.6 µM] | activity change, negative = cytotoxicity (Tov-21-G) 5.74% [at 11.6 µM] | activity change, negative = cytotoxicity (Tov112D) 0.964% [at 11.6 µM]
